# Test results taken from PubChem BioAssay AID2148 (The Scripps Research Institute Molecular Screening Center, 2009).
# In all, about 2,400 compounds went through this assay and about 1,500 (62%) were called active. The set was probably picked from earlier hits. Not all results are given here. Unmarked numbers belong to inactive results. No stated cut-off is given here; in the data, active means inhibition above about 22%; inactive means the rest.
# Target: Melanin-concentrating hormone receptor 1 (Homo sapiens) (UniProt Q99705)
# Assay: antagonism of human MCHR1 receptor – cell-based, fluorescence, counter-screen for GPR7 antagonist project (AID 2148);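 further: 0% = vehicle with agonist and 100% = vehicle without agonist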
# Details: MCHR1-expressing cells, fluorescence antagonist assay; at 4.4 µM; stronger effect = higher value
row,SMILES,inhibition
1,Oc1cccc(/C=N/Nc2ccc(Cl)nn2)c1O,28.3% (active)
2,COc1ccc(NS(=O)(=O)c2ccc(NC(=S)NC(=O)CC(C)C)cc2)cc1,58.1% (active)
3,COCCN(Cc1cc2cc3c(cc2nc1Cl)OCO3)C(=O)c1cccc(C)c1,37.5% (active)
4,O=C(CN1CCN(C(=S)NC2CCCC2)CC1)Nc1ccc(Oc2ccccc2)cc1,52.8% (active)
5,C=CCSc1nsc(NC(=O)Nc2cccc(C(C)=O)c2)n1,68.9% (active)
6,N=c1n(CCc2ccccc2)c2ccccc2n1Cc1ccccc1F,53.5% (active)
7,CCSc1nsc(NC(=O)Nc2cccc(C(C)=O)c2)n1,62% (active)
8,c1ccc(C2CNCc3c2ccc2ccccc32)cc1 (stereo not given),73.3% (active)
9,Cc1ccc(SCc2cc(=O)[nH]c(N3CCCCC3)n2)cc1,-8.9%
10,O=[N+]([O-])/C=C/c1ccc2c(ccn2Cc2ccccc2)c1,104% (active)
11,CC(C(=O)N1CCN(c2ccccc2F)CC1)c1ccc([N+](=O)[O-])cc1 (stereo not given),27.9% (active)
12,CC(C)OCCCNc1ncnc2c1[nH]c1ccc(F)cc12,70.9% (active)
13,O=C(NCCNc1ccc([N+](=O)[O-])cc1Cl)c1ccccc1F,35.2% (active)
14,Cc1cc(OCc2ccc(C(=O)Nc3ccc(C(=O)O)cc3)o2)ccc1Cl,22% (active)
15,Cc1ccc(O)c(NC(=S)NC(=O)COc2ccc(Br)cc2)c1,83.8% (active)
16,C=CCC1(CC=C)CCCN1C(=O)c1cc(COc2ccc(-n3cncn3)cc2)on1,55.2% (active)
17,Cc1cc2c(cc1C)N(Cc1ccccc1)C1=NCCCN12,9.03%
18,O=[N+]([O-])c1ccc(N(CCO)Cc2ccccc2)c([N+](=O)[O-])c1,15.3%
19,Cc1cccc(NC(=O)c2cccc(C(=O)Nc3cccc(C)c3C)n2)c1C,25.4% (active)
20,O=C(CN1C(=O)/C(=C/c2ccccc2F)Sc2ccccc21)NCc1cccnc1,63% (active)
21,CCCOc1ccccc1C1CC(=O)Nc2cc3c(cc21)OCO3 (stereo not given),51.8% (active)
22,Clc1ccc(C2CC(c3cccs3)n3ncnc3N2)cc1Cl (stereo not given),15.5%
23,CC(=O)Nc1ccc(S(=O)(=O)N(C)CC(=O)NCCC2=CCCCC2)cc1,-1.52%

row,SMILES,inhibition
1,CN(c1cccc(NC(=O)Nc2ccc(Cl)cc2)c1)S(C)(=O)=O,67.3% (active)
2,Cc1ccc(C(=O)C[n+]2cc(-c3ccccc3)n3c2CCCCC3)cc1,16.7%
3,CC(C)(C)NCc1cc(Br)ccc1OC1CCCC1,11.2%
4,COc1ccc(C(CCNCc2ccccc2F)c2ccc(F)cc2)cc1 (stereo not given),42.1% (active)
5,Cc1ccccc1CN1C[C@@H]2C[C@@H](c3cn(C)nc3-c3ccccc3)N3CCC[C@@]23C1=O,21.2%
6,O=C(CCCN1CCc2[nH]c3ccc(F)cc3c2C1)c1ccc(F)cc1,44.6% (active)
7,CC(C)(C)CC(C)(C)NCC(O)COCCOc1ccc(Br)cc1 (stereo not given),47.4% (active)
8,Cc1ccc(S(=O)(=O)n2cnc3ccccc32)c(C)c1,-5.48%
9,COc1ccc(NC(=O)C2CCC(CNS(=O)(=O)c3csc(C(N)=O)c3)CC2)cc1OC (stereo not given),7.62%
10,COc1ccc(C(=O)CSc2nnc(COc3ccccc3)n2Cc2ccco2)cc1,38.8% (active)
11,CN(C)S(=O)(=O)N1CCC(Oc2cccc(C(=O)NCCCC3CCCC3)c2)CC1,90.4% (active)
12,O=C(Cc1ccc(Cl)cc1)NC(=S)Nc1ccccc1O,96.4% (active)
13,Cc1ccc(NC(=S)N(CCCN2CCC(C)CC2)Cc2ccco2)cc1,-1.82%
14,O=C(COc1ccccc1)NCc1ccc2c(c1)OCO2,1.89%
15,O=C(CSCc1ccc([N+](=O)[O-])cc1)NCCSCc1ccccc1,28.9% (active)
16,O=C(NC(=O)c1ccccc1)Nc1ccccc1O,14.3%
17,CCOc1ccc(C(=O)NC(=S)Nc2ccc(N3CCOCC3)c(Cl)c2)cc1[N+](=O)[O-],24.7% (active)
18,Cn1c(=O)c([N+](=O)[O-])c(Oc2ccccc2)c2ccccc21,30.5% (active)
19,CCCCCCCCCCOC(=O)Cn1c(COc2cccc(OC)c2)[n+](C)c2ccccc21,81.7% (active)
20,COc1cc(NC(=O)CN2C(=O)NC(C)(c3ccc(OC(F)F)cc3)C2=O)cc(OC)c1OC (stereo not given),28.4% (active)
21,COc1cc(OC)cc(C(=O)N[C@H](C(=O)OCC(=O)NC(C)c2ccccc2)C(C)C)c1 (stereo not given in full),65% (active)
22,CCC(C(=O)Nc1ccc(C(C)C)cc1)c1ccccc1 (stereo not given),95.6% (active)
